Test results: article PMC4336329 (PLoS ONE, 2015)
Hit rate of the full screen: of about 310,000 compounds, about 14,000 (4.5%) showed an effect of 50% or more. Effects have a minus sign here. Shown is part of a subset that was picked to be rich in strong results.

Target: human ether-à-go-go-related gene (hERG) potassium channel (human, UniProt Q12809)
Assay: primary screen, population patch clamp on CHO cells stably expressing hERG; higher = less effect of the substance
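Note: peak tail current of the secondary pulse compared with the same well before compound.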

Chain of human ether-à-go-go-related gene (hERG) potassium channel (Q12809 whole entry, looked up): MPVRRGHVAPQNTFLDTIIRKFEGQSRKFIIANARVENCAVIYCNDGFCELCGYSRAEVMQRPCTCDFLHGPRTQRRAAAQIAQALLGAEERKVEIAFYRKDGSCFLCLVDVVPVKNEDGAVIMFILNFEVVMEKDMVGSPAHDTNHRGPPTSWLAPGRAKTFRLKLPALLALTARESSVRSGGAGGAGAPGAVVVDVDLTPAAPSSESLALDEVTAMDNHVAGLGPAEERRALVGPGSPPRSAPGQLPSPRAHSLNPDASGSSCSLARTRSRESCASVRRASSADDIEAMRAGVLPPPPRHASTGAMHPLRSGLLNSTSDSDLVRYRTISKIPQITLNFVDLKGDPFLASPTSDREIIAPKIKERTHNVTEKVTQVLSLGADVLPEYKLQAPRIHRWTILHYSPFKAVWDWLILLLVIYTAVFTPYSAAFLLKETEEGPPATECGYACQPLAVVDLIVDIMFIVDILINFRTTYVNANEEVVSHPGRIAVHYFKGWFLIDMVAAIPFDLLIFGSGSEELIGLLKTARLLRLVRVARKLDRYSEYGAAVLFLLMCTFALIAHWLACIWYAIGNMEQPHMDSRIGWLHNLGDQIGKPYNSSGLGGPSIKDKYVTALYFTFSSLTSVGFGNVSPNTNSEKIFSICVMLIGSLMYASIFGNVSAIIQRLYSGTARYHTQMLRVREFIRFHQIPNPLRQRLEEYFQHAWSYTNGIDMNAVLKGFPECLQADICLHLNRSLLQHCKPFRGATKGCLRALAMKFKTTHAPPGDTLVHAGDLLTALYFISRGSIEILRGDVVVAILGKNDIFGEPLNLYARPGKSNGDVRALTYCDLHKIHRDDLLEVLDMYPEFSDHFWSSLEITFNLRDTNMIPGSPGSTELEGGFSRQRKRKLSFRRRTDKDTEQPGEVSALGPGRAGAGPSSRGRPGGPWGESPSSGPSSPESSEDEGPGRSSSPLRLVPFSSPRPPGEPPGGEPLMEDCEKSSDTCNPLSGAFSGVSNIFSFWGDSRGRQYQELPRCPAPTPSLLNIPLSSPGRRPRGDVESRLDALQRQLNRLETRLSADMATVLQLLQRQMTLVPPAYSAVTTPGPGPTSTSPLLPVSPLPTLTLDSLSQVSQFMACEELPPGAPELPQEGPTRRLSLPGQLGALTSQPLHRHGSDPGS

| Structure (SMILES) | hERG current change (%, negative = inhibition) at 10uM [%] |
| --- | --- |
| O=S(=O)(Nc1cc(F)ccc1F)c1cccc2nsnc12 | 11.6 |
| CCN(CCNC(=O)C1CCN(S(C)(=O)=O)CC1)c1ccccc1 | -1.8 |
| COC(=O)C(CC(C)C)NC(=O)c1ccc([N+](=O)[O-])cc1 (stereo not shown) | -23.2 |
| N#C/C(=C\c1ccc(OC(F)F)cc1)C(=O)N1CCCCC1 | -21.8 |
| CCN(CC)CC(O)Cn1c2ccccc2c2ccccc21 (stereo not shown) | -16 |
| COCCCN(C(=O)c1cc(C)oc1C)c1c(N)n(CC(C)C)c(=O)[nH]c1=O | 7.78 |
| CCOc1ccc(C(=O)NCC(C)NC(=O)c2ccc(OCC)cc2)cc1 (stereo not shown) | 24.5 |
| O=C(c1ccco1)N1CCN(Cc2cccc(C(F)(F)F)c2)CC1 | -5.15 |
| Cc1c(C)n(CCCN(C)C)c2ncnc(Nc3ccccc3)c12 | -29.3 |
| CN(C)CCN(Cc1ccc(Cl)cc1)c1ccccn1.Cl | -74.4 |
| COc1ccc(NS(=O)(=O)c2ccc(NC(=O)C3CC3)cc2)cc1 | 18.6 |
| CC(C)[C@H](NC(=O)c1ccccc1)C(=O)Nc1cccc(S(=O)(=O)N2CCOCC2)c1 | -2.22 |
| Cc1cccc(C)c1NC(=O)CN(c1ccccn1)S(=O)(=O)c1ccc(F)cc1 | 19.1 |
| CCOC(=O)Cn1nc(C)cc1NC(=O)c1cccnc1 | 10 |
| CSc1ccc(/C=N/n2c(C)cc(C)cc2=O)cc1 | -2.09 |
| Oc1ccc(Br)cc1/C=N/n1c(COc2ccccc2)n[nH]c1=S | 16.5 |
| CCOC(=O)c1cc(-c2ccccc2)nn1CC1CC(c2cccc([N+](=O)[O-])c2)=NO1 (stereo not shown) | -24.2 |
| CNC(=O)c1cc2cc(OC)ccc2oc1=N | 10.4 |
| COc1ccccc1CNC(=O)CCNC(=O)C1CCN(S(=O)(=O)c2ccccc2)CC1 | -7.65 |
| Cc1ccc(C)c(N2CCN(C(=O)Cn3c(=O)[nH]c4ccsc4c3=O)CC2)c1 | -4.12 |
| CCN(CC)S(=O)(=O)c1ccc(OC)c(NC(=O)c2cccc(C)c2[N+](=O)[O-])c1 | -14.5 |
| CC(C)C(C(=O)Nc1ccccc1F)N1C(=O)c2ccccc2C1=O (stereo not shown) | -3.78 |
| Cc1ccccc1C(=O)N1CCN=C1SCc1ccc([N+](=O)[O-])cc1 | -63.6 |
| COc1ccc(/C=N/NC(=O)CCC(=O)Nc2ccc(F)cc2)c(OC)c1 | 14.9 |
| CCNC(=O)NC(=O)C(C)OC(=O)Cc1coc2cc3c(cc12)CCC3 (stereo not shown) | 26.6 |

| Structure (SMILES) | hERG current change (%, negative = inhibition) at 10uM [%] |
| --- | --- |
| COc1cc(C(C)=O)ccc1OCC(=O)Nc1ccc(Cl)c(S(=O)(=O)N2CCOCC2)c1 | -66.7 |
| OCc1nc2ccccc2n1CCCOc1ccc(Br)cc1 | -36.8 |
| CCOC(=O)c1c(S(=O)(=O)NCCc2ccco2)c(C)n(C)c1C | -1.25 |
| O=C(Nc1ccccc1Cl)N1CCN(c2ccc3nnc(-c4ccc(F)cc4)n3n2)CC1 | -42.1 |
| COc1cc(-c2[nH]ncc2CN2CCN(c3cccc(C)n3)CC2)cc(OC)c1OC | -47.3 |
| O=C(CCC1CCN(C(=O)c2ccccc2Cl)CC1)NCc1ccc(F)cc1 | -18.9 |
| Cn1c(SCC(=O)Nc2ccccc2O)nnc1-c1ccco1 | -27.4 |
| CCc1ccc2c(CN3CCc4cc(OC)c(OC)cc4C3)cc(=O)oc2c1 | -66 |
| Cc1ccc(CNC(=O)/C=C/c2ccc(Br)o2)cc1 | -26.2 |
| COc1ccc(CNS(=O)(=O)CCNC(=O)c2ccccc2)cc1 | -4.36 |
| CCc1cccc(CC)c1NC(=O)c1cccc(S(=O)(=O)N2CCN(C)CC2)c1 | -4.14 |
| O=[N+]([O-])c1ccccc1NC1CCN(Cc2ccccc2)CC1 | -64.4 |
| COc1ccc(CN(C2CCCC2)S(=O)(=O)c2ccc(-n3cnnn3)cc2)cc1OC | -64 |
| CC(=O)Nc1ccc(N2CCCCC2)c(C(=O)Nc2cccc(C)c2)c1 | -18.1 |
| CCn1ccnc1CN(C)Cc1cn(-c2cc(C)ccc2C)nc1-c1ccccc1 | -51.7 |
| COCCN(C(=O)c1cc2c(s1)CCCCC2)c1c(N)n(CC(C)C)c(=O)[nH]c1=O | 3.04 |
| COc1ccccc1C(=O)NCCCNc1ccc([N+](=O)[O-])cc1 | -19.2 |
| CCCN1CCN(C2CCCCC2NS(=O)(=O)c2ccc(Cl)cc2)CC1 (stereo not shown) | -63.4 |
| O=C(NCC(=O)N1CCN(c2cccc(Cl)c2)CC1)c1ccc(Br)o1 | -78.4 |
| O=C(N/N=C/c1cccnc1)c1ccccc1Cl | 14.2 |
| O=C(CN1CCCCCCC1)Nc1cc(Cl)cc(Cl)c1 | 1.75 |
| COc1cc(/C=N/NC(=O)CCN2CCN(c3ccccc3)CC2)cc(OC)c1OC | -22.2 |
| COc1cccc(-c2nc3n(n2)C(c2cccs2)C(C(=O)Nc2cccnc2)=C(C)N3)c1 (stereo not shown) | -72.3 |
| O=C(c1cc([N+](=O)[O-])ccc1N1CCCC1)N1CCCC1 | -0.904 |
